Hits are enriched below; roughly 5.8% of the tested compounds scored in any of these assays.
uPA surface inh – qHTS for Inhibitors of Cell Surface uPA Generation; cell surface uPA generation assay, qHTS; Potency, µM (titrated, usually from 38.3 µM), inactives show at the top dose activity change, negative = inhibition, most hits filed as inhibitors; actives 0.31% (n = 330,000); active = well fitted inhibition curve with a large enough effect; inconclusive = small, poorly fitted or top-dose-only effect; inactive = no such curve, though single readings can be large or run the other way; tested in mouse RAW 264.7 cells; note: potency is the fitted concentration of half-maximal effect; % is set by controls: 0 for no effect and ±100 for the full control effect; nearly all actives have a fitted effect of over 55% in size
VP16 counter – VP16 counterscreen qHTS for inhibitors of ROR gamma transcriptional activity; Drosophila S2 Gal4-VP16 UAS-luciferase, luminescence, 20 h; Potency, µM (highest dose often 53.6 µM), without a hit: at the highest dose activity, negative = inhibition, most hits filed as inhibitors; actives 3.5% (n = 310,000); AID 2546, 2010;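 note: Gal4-VP16 expression switched on by copper sulfate through the metallothionein promoter; potency is the fitted concentration of half-maximal effect; % is set by controls: 0 for no effect and ±100 for the full control effect; nearly all actives have a fitted effect of over 50% in size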
TRPV1 ag – HTS Assay for Compounds that Act as Agonists of the Vanilloid Receptor 1 | TRPV1-expressing cells, Fluo-8 calcium influx, agonist mode | activation, % at 8.33 µM | actives 0.19% (n = 320,000) | AID 540275, 2011; in the data active = activation above about 80%; inconclusive = between about 30% and that limit; note: 0% is about no effect
Target sequence (Q8NER1 whole entry, looked up): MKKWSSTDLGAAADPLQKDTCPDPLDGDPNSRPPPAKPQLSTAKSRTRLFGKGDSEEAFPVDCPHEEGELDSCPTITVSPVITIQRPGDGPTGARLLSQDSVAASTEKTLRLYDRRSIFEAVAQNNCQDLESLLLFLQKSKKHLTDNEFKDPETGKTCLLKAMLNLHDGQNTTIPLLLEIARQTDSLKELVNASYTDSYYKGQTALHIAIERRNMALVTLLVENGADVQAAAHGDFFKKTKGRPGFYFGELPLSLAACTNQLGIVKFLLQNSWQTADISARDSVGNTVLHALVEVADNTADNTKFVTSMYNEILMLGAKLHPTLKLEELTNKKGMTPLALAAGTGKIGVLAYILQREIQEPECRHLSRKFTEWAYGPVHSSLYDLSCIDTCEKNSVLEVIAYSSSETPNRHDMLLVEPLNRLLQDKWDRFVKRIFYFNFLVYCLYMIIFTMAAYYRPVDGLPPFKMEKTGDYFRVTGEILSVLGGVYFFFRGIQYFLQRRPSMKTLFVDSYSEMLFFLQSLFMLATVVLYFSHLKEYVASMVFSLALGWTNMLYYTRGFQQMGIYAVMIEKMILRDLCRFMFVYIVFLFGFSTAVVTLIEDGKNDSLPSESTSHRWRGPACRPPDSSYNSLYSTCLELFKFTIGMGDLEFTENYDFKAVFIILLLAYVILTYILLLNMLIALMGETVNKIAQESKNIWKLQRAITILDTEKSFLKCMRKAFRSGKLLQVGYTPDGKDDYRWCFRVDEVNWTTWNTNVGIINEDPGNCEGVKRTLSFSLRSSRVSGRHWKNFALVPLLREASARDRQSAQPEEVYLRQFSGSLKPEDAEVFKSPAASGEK
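Fluo-8 calcium influx in TRPV1-expressing cells, kinetic read (ex 480/em 520 nm). Compound added and read 3 min for agonist activity, followed by capsaicin at EC20 final and 2 min further read for enhancement.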
RORg inh – qHTS for inhibitors of ROR gamma transcriptional activity | actives 5.4% (n = 310,000) | Drosophila S2 Gal4-RORgamma UAS-luciferase reporter, 20 h | AID 2551, 2010 | Potency, µM (series often up to 53.6 µM), for the others: top-dose activity change, negative = inhibition, actives largely listed as inhibitors | Nuclear receptor ROR-gamma (Mus musculus), P51450; note: potency is the fitted concentration of half-maximal effect; % is set by controls: 0 for no effect and ±100 for the full control effect; nearly all actives have a fitted effect of over 60% in size
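In this cell-based reporter format, copper sulfate (700 uM final) drives Gal4–ROR gamma fusion expression from a metallothionein promoter in Drosophila Schneider cells; compounds preincubated 1 hr, reporter read after 20 hr at ambient temperature.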
TRPV1 PAM – HTS Assay for Compounds that Act as Potentiators of the Vanilloid Receptor 1; Transient receptor potential cation channel subfamily V member 1 (Homo sapiens), Q8NER1; TRPV1-expressing cells, Fluo-8 calcium influx, capsaicin EC20 potentiation; potentiation, % at 8.33 µM; actives 0.02% (n = 320,000); in the data active = potentiation above about 80%; inconclusive = between about 30% and that limit; note: 0% is about no effect
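Fluo-8 calcium influx in TRPV1-expressing cells, kinetic read (ex 480/em 520 nm). Compound added and read 3 min for agonist activity, followed by capsaicin at EC20 final and 2 min further read for enhancement.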
Numbers without * were called inactive; ? = inconclusive; . = no result shown; [ ] = dose if it differs, or a comment. Unless noted, calls come from the whole dose curve; as a rule, active = well fitted curve in the direction sought with a large enough effect; inconclusive = small, poorly fitted or top-dose-only effect, or another doubt; inactive = no such curve, though single readings can be large; an effect the other way counts as inactive or inconclusive.

SMILES | uPA surface inh | VP16 counter | TRPV1 ag | RORg inh | TRPV1 PAM
CCN(c1ccccc1)S(=O)(=O)c1ccc(C(=O)Nc2nnc(COC)o2)cc1 | -7% | 1.3µM* | 3 | 0.56µM* | 7
O=C1c2ccc3c4c(ccc(c24)C(=O)N1CCCCO)C(=O)N(CCCCO)C3=O | 2.5µM* | 2%[10 µM] | 1 | 8.9µM* | 2
Cc1ccc(OCCN2CCN(c3ncnc4sc(C)c(C)c34)CC2)cc1 | -13% | 3.5µM* | 1 | 8.9µM* | -4
OCC1=C[C@@H](O)[C@@H]2C=CO[C@@H](OC3O[C@H](CO)[C@@H](O)[C@H](O)[C@H]3O)[C@H]12 (stereo partly drawn) | . | 4% | . | 15% | .
COc1cccc(CN(C)C(=O)Cn2cc(C)c(=O)[nH]c2=O)c1 | -2% | . | . | . | .
Cn1c(/C(C#N)=C(\O)c2cc(Cl)sc2Cl)nc2ccccc21 | -17% | 4.5µM* | 2 | 4.5µM* | ?
CC(C)(C)C(=O)NC(=S)Nc1ccc(F)cc1 | 5% | ? | 27 | 10µM* | -22
COc1ccc(C2c3cc(OC)c(OC)cc3CCN2S(C)(=O)=O)cc1OC (stereo not drawn) | -11% | 4% | 2 | -29% | -3
CC(=O)Nc1ccccc1/C=C/c1ccc2c(C)cc(C)c(O)c2n1 | 0% | 7.9µM* | 2 | 7.9µM* | 13
Nc1nc(=S)c2[nH]cnc2[nH]1 | 0.16µM* | -1% | 3 | 0% | -12
Cc1ccc(S(=O)(=O)N(C)CC(=O)Oc2ccc(-c3nnco3)cc2)cc1 | 2% | . | 3 | . | -4
C=C1CCC2[C@](C)(CO)C(O)CC[C@]2(C)C1C/C=C1/C(=O)OCC1O (stereo partly drawn) | . | -13% | . | 13µM* | .
CC(=O)/C(=N\Nc1ccc(Cl)cc1Cl)Sc1nnc(-c2ccccc2)n1-c1ccccc1 | 0% | -25% | 0 | -26% | -6
Cc1ccc(Nc2nc3ccccc3c(=O)s2)cc1 | 16% | 11µM* | 0 | 6.3µM* | 3
COc1ccc(C(=O)CSc2nc(C)cc(=O)[nH]2)cc1 | 6% | . | 0 | -40%[0.365 µM] | 0
COc1cccc(-c2nnc3n2N=C(c2cc(OC)ccc2OC)CS3)c1 | 5% | -29% | ? | ? | -6
CCNC(=O)NC(=O)COC(=O)CCCSc1nc2ccccc2s1 | -6% | 7.9µM* | 4 | ? | 4
C=C(C)C(=O)c1cccs1 | . | -2% | . | -22% | .
O=C(Nc1ccc(Cl)cc1)Nc1cccc2nsnc12 | ? | ? | 87* | 92% | -10
CCc1nnc(NC(=O)c2ccc(OC)cc2)s1 | -2% | -22%[10 µM] | 15 | 7.9µM* | -19
C/C(=N\Nc1nc(C)cc(C)n1)c1ccc(N2CCOCC2)cc1 | -9% | -5% | 3 | 11µM* | 3
Fc1ccccc1/C=C1\CCCC2=C1NC(=S)NC2c1ccccc1F (stereo not drawn) | 1% | 11µM* | 1 | 2.5µM* | -1
COc1cc2c(cc1OC)CN(CC(=O)Nc1ccc(F)cc1)C(C(=O)O)C2 (stereo not drawn) | 2% | 13% | -1 | 20% | -9
Cc1ccc(N2C(=O)c3cccc4c(N)ccc(c34)C2=O)c2cccnc12 | -88% | ? | 94* | ? | -8
CC(C)(C)c1ccc(OCC(=O)O/N=C(\N)c2ccncc2)cc1 | 3% | . | . | . | .
Cc1cccc(C)c1Nc1oc(-c2ccccc2)nc1-c1ccccc1F | . | 1% | . | 7% | .
C=CCc1c(C)nc(C)nc1N/N=C/c1ccc([N+](=O)[O-])cc1 | 5% | -4% | -3 | 11µM* | 10
Cc1nc(/C(N)=N/OC(=O)c2c(-c3ccccc3Cl)noc2C)cs1 | -6% | -27% | 17 | 25% | 22
COc1ccc(-c2nc3cnc(OC)nc3n(-c3ccccc3)c2=O)cc1 | . | -5% | . | 4% | .
Cn1c(-c2sccc2OCc2ccc(Cl)cc2Cl)n[nH]c1=S | -4% | 7.1µM* | 15 | 2.8µM* | -13
